What is called AC50 is the midpoint of the concentration-response curve, whichever way the signal moves.

Inconclusive results are not listed. Calls of active or inactive are those of the source. Unless noted, no cut-off is given here; in the data, nearly all actives have AC50 up to about 26 µM.

The first assay can be described thus: viability loss in pontine glioma line – cell-based, SU-DIPG-XXV, MIPE5.0, CellTiter-Glo, qHTS, dose response (AID 1347065).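 Note: cells exposed to compound for 48 hours before ATP readout.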 To be noted: CellTiter-Glo ATP luminescence.
Turning to `COc1ccc(-c2cc3nccn3c(Nc3ncccc3C(N)=O)n2)cc1OC`, the half-maximal activity concentration (AC50) was 5.25 µM (active).
Still for that read-out and setting: under `CC(C)(C)NC(=O)c1cncn1C1CCN(c2ccc(-c3nnc(C(F)(F)F)o3)cn2)CC1` stands 1.48 µM (active); under `CC[C@H](CC#N)OC(=O)N[C@@H](C)c1cccc(NC(=O)Nc2ccc(-c3cnco3)c(OC)c2)c1`, 0.468 µM (active).
The same measure, in the same setting: under `O=C1NC(=O)[C@@H](c2cn3c4c(cccc24)CCC3)[C@@H]1c1c[nH]c2ccccc12` stands 1.48 µM (active); under `O=C(Nc1nc2cccc(-c3ccc(CN4CCS(=O)(=O)CC4)cc3)n2n1)C1CC1`, 9.34 µM (active).
As for `O=C(CCCCCCC(=O)Nc1ccc([C@H]2O[C@@H](CSc3nc(-c4ccccc4)c(-c4ccccc4)o3)C[C@@H](c3ccc(CO)cc3)O2)cc1)NO`, the outcome was inactive.
On to `CNC(=O)c1cc(Oc2ccc(NC(=O)Nc3ccc(Cl)c(C(F)(F)F)c3)c(F)c2)ccn1`, for which the half-maximal activity concentration (AC50) was 20.9 µM (active).
Regarding `Nc1cccc(-c2cc3c(Oc4cccc(O)c4)ncnc3[nH]2)c1`, the AC50 was 5.25 µM (active).
Same read-out and setting: to `CN(C)CC(=O)N1CCC(c2ccc(NC(=O)c3ncc(C#N)[nH]3)c(C3=CCCCC3)c2)CC1` belongs 20.9 µM (active).
On to `CS(=O)(=O)N1CCc2c(-c3cnc(N)nc3)nc(N3CCOCC3)nc21`, for which the AC50 is 0.525 µM (active).
The same measure, in the same setting: under `CC(C)n1ncnc1-c1cn2c(n1)-c1ccc(O[C@@H](C)C(N)=O)cc1OCC2` stands 0.59 µM (active); under `Cc1c[nH]c2ncnc(N3CCC(CN)(C(=O)Nc4cccc(OC(=O)N(C)C)c4)CC3)c12`, 16.6 µM (active).
Same read-out and setting: under `COC1=C2C[C@H](C)C[C@H](OC)[C@H](O)[C@@H](C)/C=C(/C)[C@H](OC(N)=O)[C@@H](OC)/C=C\C=C(\C)C(=O)NC(=CC1=O)C2=O` stands 0.417 µM (active).
As for `O=C(O)/C(S)=C/c1ccc(I)cc1`, the result was inactive.
As for `CN1c2ccccc2C(=O)N2CCc3c([nH]c4ccccc34)C21` (stereo unspecified), the AC50 was 2.35 µM (active).
The same measure, in the same setting: under `O=C1[C@H](Cc2ccc(O)cc2)N2C(=O)CCN(C(=O)NCc3ccccc3)[C@H]2CN1Cc1cccc2ccccc12` stands 3.32 µM (active); under `CCC(=C/[C@H](C)C/C=C/C(C)=C/[C@@H](C)C(=O)[C@@H](C)[C@H](O)[C@@H](C)C/C(C)=C/C(=O)O)/C=C/[C@@H]1OC(=O)C=C[C@@H]1C`, 0.00209 µM (active).
`O=c1ccn([C@@H]2O[C@H](CO)[C@@H](O)[C@@H]2F)c(=O)[nH]1`: the outcome was inactive.
In the case of `CCNC(=O)Nc1ccc(-c2nc3c(c(N4CCOC[C@@H]4C)n2)CCN(C2COC2)C3)cc1`, the AC50 is 1.32 µM (active).
Same read-out and setting: under `CC(C)(O)CC(=O)NCCn1ccc2ncnc(Nc3ccc(Oc4cccc(C(F)(F)F)c4)c(Cl)c3)c21` stands 26.3 µM (active).
Take `CC(=O)Oc1cc2c(s1)CCN(C(C(=O)C1CC1)c1ccccc1F)C2` (stereo unspecified): the compound was classed as inactive.
For the compound `N#Cc1ccc(COC[C@H]2O[C@@H](n3c(NCc4ccc(Cl)c(Cl)c4)nc4c(N)ncnc43)[C@H](O)[C@@H]2O)cc1`, the AC50 was 18.6 µM (active).
`CCn1c(=O)c(-c2ccn[nH]2)cc2c(C)nc(N)nc21`: the AC50 is 4.17 µM (active).
On the same count and under the same terms, under `COc1cc2ncnc(Nc3cccc(Cl)c3)c2cc1OC` stands 20.9 µM (active); under `CNc1nccc(-c2cccnc2Oc2cc(C(=O)Nc3cccc(C(F)(F)F)c3)ccc2C)n1`, 5.9 µM (active).
For `CCCc1cc(C)[nH]c(=O)c1CNC(=O)c1cc(-c2ccnc(N3CCN(C)CC3)c2)cc2c1cnn2C(C)C`, the call was inactive.

Another assay in a line: growth inhibition of DIPG cells – cell-based, MIPE4.0 library, CellTiter-Glo luminescence, qHTS (AID 1347066; cut-off not given, nearly all actives have AC50 up to about 30 µM;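 note: cells exposed to compound for 48 hours before readout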). The conditions noted are these: SU-DIPG-VI viability, CellTiter-Glo ATP luminescence. On the technique in general: ATP-based viability assays read luminescence as a measure of living cells.
Take `CNc1nc(Nc2ccc(C(=O)N3CCOCC3)cc2OC)ncc1Cl`: the result was inactive.
Take `O=C1NC(=O)[C@@H](c2cn3c4c(cccc24)CCC3)[C@@H]1c1c[nH]c2ccccc12`: the half-maximal activity concentration (AC50) was 23.5 µM (active).
Consider `CNC(=O)c1cc(Oc2ccc(NC(=O)Nc3ccc(Cl)c(C(F)(F)F)c3)c(F)c2)ccn1`, for which the AC50 is 9.35 µM (active).
Still for that read-out and setting: to `CN(C)CC(=O)N1CCC(c2ccc(NC(=O)c3ncc(C#N)[nH]3)c(C3=CCCCC3)c2)CC1` belongs 18.7 µM (active).
On the same count and under the same terms, to `N#C/C(=C1/Nc2ccccc2S1)c1ccnc(OCc2ccc(CN3CCOCC3)cc2)n1` belongs 0.743 µM (active).
For `CN1c2ccccc2C(=O)N2CCc3c([nH]c4ccccc34)C21` (stereo unspecified), the outcome was inactive.
Still for that read-out and setting: to `O=c1ccn([C@@H]2O[C@H](CO)[C@@H](O)[C@@H]2F)c(=O)[nH]1` belongs “inactive”.
The same measure, in the same setting: to `N#Cc1ccc(COC[C@H]2O[C@@H](n3c(NCc4ccc(Cl)c(Cl)c4)nc4c(N)ncnc43)[C@H](O)[C@@H]2O)cc1` belongs “inactive”; to `CC[C@@H]([C@H](C)O)n1ncn(-c2ccc(N3CCN(c4ccc(OCC5CO[C@@](Cn6cncn6)(c6ccc(F)cc6F)C5)cc4)CC3)cc2)c1=O` (stereo partly specified), “inactive”.
Regarding `Nc1ccn([C@@H]2O[C@H](CO)[C@@H](O)C2(F)F)c(=O)n1`, the result was inactive.

A further assay in a line: JHH-DIPG-1 glioma cell viability, MIPE5.0 library, CellTiter-Glo luminescence, qHTS (AID 1347067).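 Note: cells exposed to compound for 48 hours before readout.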 To be noted: JHH-DIPG-1 glioma viability, CellTiter-Glo ATP luminescence.
As for `CC[C@H](CC#N)OC(=O)N[C@@H](C)c1cccc(NC(=O)Nc2ccc(-c3cnco3)c(OC)c2)c1`, the AC50 is 2.63 µM (active).
Consider `O=C(CCCCCCC(=O)Nc1ccc([C@H]2O[C@@H](CSc3nc(-c4ccccc4)c(-c4ccccc4)o3)C[C@@H](c3ccc(CO)cc3)O2)cc1)NO`, for which the compound was called inactive.
Same read-out and setting: to `CN(C)CC(=O)N1CCC(c2ccc(NC(=O)c3ncc(C#N)[nH]3)c(C3=CCCCC3)c2)CC1` belongs “inactive”.
Turning to `N#C/C(=C1/Nc2ccccc2S1)c1ccnc(OCc2ccc(CN3CCOCC3)cc2)n1`, the AC50 was 20.9 µM (active).
With `CN1c2ccccc2C(=O)N2CCc3c([nH]c4ccccc34)C21` (stereo unspecified), the AC50 is 5.25 µM (active).
On the same count and under the same terms, to `CCC(=C/[C@H](C)C/C=C/C(C)=C/[C@@H](C)C(=O)[C@@H](C)[C@H](O)[C@@H](C)C/C(C)=C/C(=O)O)/C=C/[C@@H]1OC(=O)C=C[C@@H]1C` belongs 18.6 µM (active).
As for `O=c1ccn([C@@H]2O[C@H](CO)[C@@H](O)[C@@H]2F)c(=O)[nH]1`, the result was inactive.
Consider `CC(C)(O)CC(=O)NCCn1ccc2ncnc(Nc3ccc(Oc4cccc(C(F)(F)F)c4)c(Cl)c3)c21`, for which the AC50 is 20.9 µM (active).
With `CC(=O)Oc1cc2c(s1)CCN(C(C(=O)C1CC1)c1ccccc1F)C2` (stereo unspecified), the compound was classed as inactive.
On to `N#Cc1ccc(COC[C@H]2O[C@@H](n3c(NCc4ccc(Cl)c(Cl)c4)nc4c(N)ncnc43)[C@H](O)[C@@H]2O)cc1`, for which the half-maximal activity concentration (AC50) is 18.6 µM (active).
Consider `Nc1ccn([C@@H]2O[C@H](CO)[C@@H](O)C2(F)F)c(=O)n1`, for which the call was inactive.
On to `CNC(=O)c1cc(COc2nnc(Nc3ccc(Cl)cc3)c3ccoc23)ccn1`, for which the concentration at half-maximal activity (AC50) was 5.9 µM (active).
On the same count and under the same terms, under `CO[C@@H]1[C@@H](O)[C@H](O)[C@@H](n2c3c(Cl)cccc3c3c4c(c5c6cccc(Cl)c6[nH]c5c32)C(=O)NC4=O)O[C@H]1CO` stands 2.63 µM (active).
`CC(C)=CCC/C(C)=C/CC/C(C)=C/CSc1ccccc1C(=O)O`: the result was inactive.
For the compound `Clc1ccc2ncc(-c3cccc(NC4CNC4)n3)n2c1`, the compound was called inactive.

The values above are taken from PubChem BioAssay.
